{"source": "PubChem BioAssay (NCI)", "note": "Compounds without any hit were thinned out: in the full panel of roughly 83,000, 20% have a hit.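 96-well plates, one dose, 48 hours. Percent growth reported; active if below 10.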 Unmarked numbers belong to inactive results. Calls of active or inactive are those of the source.", "data": [{"tested_on": "HL-60(TB) leukemia", "test": "NCI-60 one-dose screen, 48 h (100 = growth as untreated, 0 = no growth, -100 = all killed)", "details": "10 µM unless noted", "values": [{"smiles": "COc1ccc(C(=S)N2CCN(c3cccc(Cl)c3)CC2)cc1", "growth": "130%"}, {"smiles": "C=C(C)c1ccc(/C=N/NC(N)=S)cc1", "growth": "147%"}, {"smiles": "COc1ccc(Cl)cc1Nc1nc(C(F)(F)F)ccc1C(=O)N/N=C/c1cccnc1", "growth": "21.8%"}, {"smiles": "C#C[C@@]1(O)[C@@H](CO)O[C@@H](n2cc(I)c3c(N)ncnc32)[C@@H]1O", "growth": "-56.6% (active)"}, {"smiles": "CNc1ncc2cc(-c3cc(NC(=O)NCCC(C)(C)C)c(F)cc3C)c(C)nc2n1", "growth": "6.32% (active)"}, {"smiles": "Cc1cc(Nc2nc(N3CCN(C)CC3)nc3ccccc23)n[nH]1", "growth": "96.6%"}, {"smiles": "CC1C(/C=N/Nc2ccccc2)C(C#N)(C#N)C1(C#N)C#N", "note": "(stereo not given)", "growth": "54.3%"}, {"smiles": "N=C(c1ccccc1)N(Cc1ccccc1)Cc1ccccc1", "growth": "82.6%"}, {"smiles": "Cc1ccccc1NC(=O)N/C(N)=N/c1nc2ccccc2s1", "growth": "-23.2% (active)"}, {"smiles": "COc1ccc2c(c1)c(-c1nc(-c3cn(C)c4ncccc34)cs1)cn2CCN", "growth": "55.7%"}, {"smiles": "COC(=O)[C@@H](NC(=O)NC(=O)NC(=O)CI)C(C)C", "growth": "77.9%"}, {"smiles": "O=c1c(-c2nc3ccccc3[nH]2)cc2ccccc2n1Cc1cn(Cc2ccccc2Cl)nn1", "growth": "67.4%"}, {"smiles": "O=c1[nH]c(CN2CCN(c3ccccc3)CC2)nc2c(Br)cc(Br)cc12", "growth": "99.2%"}, {"smiles": "CN1C(=O)CN2CCc3ccccc3C2c2cc(Cl)ccc21", "note": "(stereo not given)", "growth": "86.8%"}, {"smiles": "CN(C)c1ccc(/C=c2\\s/c(=C\\C(=O)C(C)(C)C)[nH]c2=O)cc1", "growth": "119%"}, {"smiles": "O=C1c2cc3c(cc2-c2c1c1cc(F)c(F)cc1c(=O)n2CCCn1ccnc1)OCO3", "growth": "-15.4% (active)"}, {"smiles": "O=C(O)c1ccc2c(c1)C(=O)c1ccccc1C2=O", "growth": "102%"}, {"smiles": "COc1ccc2oc(=O)cc(-c3nc4ccc(N)cc4[nH]3)c2c1", "growth": "101%"}, {"smiles": "C=C(C)[C@@H]1CC[C@]2(C(=O)N3CCN(C)CC3)CC[C@]3(C)[C@H](CC[C@@H]4[C@@]5(C)CC[C@H](OCCC#N)C(C)(C)[C@@H]5CC[C@]43C)[C@@H]12", "growth": "73.8%"}, {"smiles": "NC(N)=N/N=C/CO", "growth": "102%"}, {"smiles": "CC(C)C(=O)c1ccc(Cl)s1", "growth": "99.9%"}, {"smiles": "COc1cc2c(cc1OCCCOc1cc3c(cc1OC)C(=O)N1CCC[C@H]1C=N3)C=CC(C)(C)O2", "growth": "102%"}, {"smiles": "O=C(Nc1ccc(Br)cc1)Nc1cccc(Br)c1", "growth": "5.54% (active)"}, {"smiles": "CCN(CC)CC(O)CNc1ccc(NCC2CO2)c2c1C(=O)c1ccccc1C2=O", "note": "(stereo not given)", "growth": "-25.2% (active)"}, {"smiles": "CC/C=C\\CCC/C=C1/C(=O)C=C[C@@H]1C/C=C\\CCCC(=O)OC", "growth": "-9.11% (active)"}, {"smiles": "COc1ccc(NC(=O)Nc2ccc(-c3ccc(OC)c(OC)c3)nc2C)cc1", "growth": "85.7%"}, {"smiles": "CCc1nc(N)nc(N)c1C#CC(C)c1cc(-c2ccnc(C)c2)c2oc(C)nc2c1", "note": "(stereo not given)", "growth": "-42.4% (active)"}, {"smiles": "CCCCN(CCCC)CC(CN(CC)CC)OC(=O)Nc1ccccc1", "note": "(stereo not given)", "growth": "84.1%"}, {"smiles": "COc1ccc(Nc2ncnc3ccc(-c4cncc(NS(C)(=O)=O)c4)cc23)cc1Cl", "growth": "3.01% (active)"}, {"smiles": "COc1ccc(-c2cc(-c3cc(-c4ccc(OC)cc4)nc(N)n3)nc(N)n2)cc1", "growth": "83.6%"}, {"smiles": "O=C(CC(=O)Nc1cccc(C(=O)O)c1)Nc1cccc(C(=O)O)c1", "growth": "113%"}, {"smiles": "CN(C)c1ccc(-n2nc3ccccc3n2)cc1", "growth": "90.5%"}, {"smiles": "CCN1C(=S)N(c2ccccc2)C2C1NN=c1s/c(=C3\\C(=O)N(C(C)C)c4ccccc43)c(=O)n12", "note": "(stereo not given)", "growth": "96.6%"}, {"smiles": "C=CC(=O)Nc1ccc(Oc2nccc(Nc3nnc(-c4ccc(C)cc4)s3)n2)cc1", "growth": "41.6%"}, {"smiles": "CCN(CC)CCCC(C)N=C(C1=C(C(=NC(C)CCCN(CC)CC)c2cccc(OC)c2)C(=O)NC1=O)c1cccc(OC)c1", "note": "(stereo not given)", "growth": "-49.3% (active)"}, {"smiles": "Nc1nc(N)c(NC(=O)CNc2ccc(C(=O)O)cc2)c(N)n1", "growth": "107%"}, {"smiles": "[2H]c1cc2c(c([2H])c1F)/C(=C/c1[nH]c(C)c(C(=O)NCCN(CC)CC)c1C)C(=O)N2", "growth": "4.9% (active)"}, {"smiles": "Cc1ccc(-c2nc3nc(-c4ccc(Cl)cc4)nc(N4CCCNCC4)c3o2)cc1", "growth": "-67.6% (active)"}, {"smiles": "Cc1cc2nc3cc(C)c(N)cc3[n+](-c3ccccc3)c2cc1N", "growth": "63.3%"}, {"smiles": "CCOC(=O)c1ccc2c(c1)c1c(C)c3cccnc3c(C)c1n2C", "growth": "77.4%"}]}]}
